Assay [1] has as its system PRMT1 (protein arginine N-methyltransferase 1). The assay can be described thus: PRMT1 binders on small-molecule microarrays, primary screen, biochemical, small-molecule microarray, 635 nm fluorescence (AID 1088).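 Note: binding of Prmt1 protein to compounds spotted on small-molecule microarray slides.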 The following applies: small-molecule microarray binding, higher = more signal.
Assay [2] can be described thus: yeast growth modulation, basal conditions, primary screen, YJM789 clinical isolate, OD600, 24 h (AID 1089).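 Note: growth of clinical yeast isolate S. cerevisiae YJM 789 seeded 1000 cells per well; test concentration not given here.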 The following applies: S. cerevisiae YJM789 growth, higher = more signal, called active from +8 up or from −8 down.
Assay [3] is described as follows: fission yeast growth modulation, primary screen, strain 972, OD600, 24 h, no modulator (AID 1090).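 Note: basal condition with compound alone and no growth modifier present; test concentration not given here.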 Particulars: S. pombe 972 growth, higher = more signal, called active from +8 up or from −8 down.
A short description of assay [4]: S. cerevisiae growth modulation with rapamycin, primary screen, strain BY4716, OD600, 96 h (AID 1091). Note: test concentration not given here. Particulars: higher = more signal, called active from +8 up or from −8 down.
In assay [5] the target is Torsin-1A-interacting protein 2 (Homo sapiens) (UniProt Q8NFQ8). The assay can be described thus: LULL1 binders on small-molecule microarray, primary screen, cell lysate, human LULL1 lysate, 635/667 nm fluorescence (AID 1092).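 Note: probe is lysate of COS7 cells overexpressing human LULL1; score merges per-feature 667 nm fluorescence with signal-to-noise.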 The following applies: hLULL1 lysate binding, 635 nm fluorescence, higher = more signal.
Chain of Torsin-1A-interacting protein 2 (Homo sapiens) (Q8NFQ8 whole entry, looked up): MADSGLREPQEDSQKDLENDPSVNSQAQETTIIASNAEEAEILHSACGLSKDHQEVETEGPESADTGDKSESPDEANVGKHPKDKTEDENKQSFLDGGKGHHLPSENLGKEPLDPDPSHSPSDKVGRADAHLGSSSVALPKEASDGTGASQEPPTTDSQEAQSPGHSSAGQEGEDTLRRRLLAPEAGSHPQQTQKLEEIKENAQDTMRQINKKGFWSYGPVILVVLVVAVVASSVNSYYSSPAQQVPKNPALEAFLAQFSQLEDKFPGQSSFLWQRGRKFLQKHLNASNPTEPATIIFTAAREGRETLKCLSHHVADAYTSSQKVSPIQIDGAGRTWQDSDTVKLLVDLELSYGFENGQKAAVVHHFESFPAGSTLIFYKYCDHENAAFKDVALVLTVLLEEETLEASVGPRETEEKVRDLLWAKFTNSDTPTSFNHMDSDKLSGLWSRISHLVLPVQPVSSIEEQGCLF
Assay [6] can be described thus: E. coli growth modulation, two-sided OD650, primary screen, E. coli filamentation project, strain DRC41, 24 h (AID 1093).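 Note: MC1000 strain lacking acrAB efflux and sulA so SOS filamentation is blocked; test concentration not given here.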 Particulars: OD650, 24 h, higher = more signal, called active from +8 up or from −8 down.
The nature of assay [7]: small-molecule microarray binders of probe aLefty2, primary screen, biochemical, biotinylated probe, 635/667 nm fluorescence (AID 1094).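 Note: score merges spot fluorescence near 667 nm with spot signal-to-noise ratio.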 The following applies: higher = more signal.
In assay [8] the test system is Noggin (protein binding on small-molecule microarray). As to the kind of experiment: Noggin binders on small-molecule microarray, primary screen, biochemical, 635/667 nm fluorescence (AID 1095).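 Note: score merges 667 nm feature fluorescence with signal to noise over triplicate slides.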 Particulars: 635 nm fluorescence, higher = more signal.
Assay [9] concerns the target Neurogenic locus notch homolog protein 3 (Homo sapiens) (UniProt Q9UM47). The assay can be described thus: NOTCH3 binders on small-molecule microarray, primary screen, biochemical, 635/667 nm fluorescence (AID 1096). Particulars: NOTCH3 binding, 635 nm fluorescence, higher = more signal.
Assay [10] in a line: small-molecule microarray binders of probe aEGFR, primary screen, biochemical, biotinylated probe, 635/667 nm fluorescence (AID 1097).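 Note: probe is a biotinylated anti-EGFR antibody binding compounds printed on slides; score combines fluorescence near 667 nm and signal to noise of each spot.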 Particulars: higher = more signal.
For assay [11], the system named is Plasmodium falciparum Sir2 (PF13_0152, Sir2A). The assay can be described thus: pfSir2 binders on small-molecule microarrays, primary screen, biochemical, small-molecule microarray, 635 nm fluorescence (AID 1098).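 Note: score merges spot fluorescence intensity with its signal-to-noise ratio.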 The following applies: small-molecule microarray binding, fluorescence 635 nm; higher = more signal.
Assay [12] is described as follows: small-molecule microarray binders of probe aDKK1, primary screen, biochemical, biotinylated probe, 635/667 nm fluorescence (AID 1099).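 Note: score merges 667nm spot fluorescence with signal to noise across triplicate slides; reference of the scale not given here.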 The following applies: higher = more signal.
Assay [13] is described as follows: small-molecule microarray binders of probe aCHRDL2, primary screen, biochemical, biotinylated probe, 635/667 nm fluorescence (AID 1100). The following applies: higher = more signal.
Assay [14] in a line: splicing luciferase reporter signal modulators, primary screen, spliceosome inhibition project, cell-based, HEK293, splice +/- reporter (AID 1101).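 Note: HEK293 cells carrying a splicing-competent luciferase reporter gene; test concentration not given here.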 Particulars: luminescence, 24 h, higher = more signal, called active from +8 up or from −8 down. (A reporter such as luciferase makes a cellular process visible.)
Assay [15] addresses Fibroblast growth factor 10 (Homo sapiens) (UniProt O15520). As to the kind of experiment: FGF10 binders on small-molecule microarrays, primary screen, biochemical, small-molecule microarray, 635 nm fluorescence (AID 1102). Particulars: FGF10 binding, fluorescence 635 nm, higher = more signal.
The subject of assay [16] is glycogen synthase kinase-3 (GSK3A per assay name; protocol says GSK3B). As to the kind of experiment: GSK3 binders on small-molecule microarrays, primary screen, biochemical, small-molecule microarray, 635 nm fluorescence, GSK3A (AID 1103). Note: the record names both GSK3A and GSK3B. Particulars: small-molecule microarray binding, fluorescence 635 nm; higher = more signal.
In assay [17] the target is Epidermal growth factor receptor (Homo sapiens) (UniProt P00533). As to the kind of experiment: EGFR binders on small-molecule microarrays, primary screen, biochemical, small-molecule microarray, 635 nm fluorescence (AID 1104).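 Note: score merges 667 nm emission intensity with spot signal to noise over triplicate slides.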 The following applies: EGFR binding, higher = more signal.
Chain of Epidermal growth factor receptor (Homo sapiens) (P00533 whole entry, looked up): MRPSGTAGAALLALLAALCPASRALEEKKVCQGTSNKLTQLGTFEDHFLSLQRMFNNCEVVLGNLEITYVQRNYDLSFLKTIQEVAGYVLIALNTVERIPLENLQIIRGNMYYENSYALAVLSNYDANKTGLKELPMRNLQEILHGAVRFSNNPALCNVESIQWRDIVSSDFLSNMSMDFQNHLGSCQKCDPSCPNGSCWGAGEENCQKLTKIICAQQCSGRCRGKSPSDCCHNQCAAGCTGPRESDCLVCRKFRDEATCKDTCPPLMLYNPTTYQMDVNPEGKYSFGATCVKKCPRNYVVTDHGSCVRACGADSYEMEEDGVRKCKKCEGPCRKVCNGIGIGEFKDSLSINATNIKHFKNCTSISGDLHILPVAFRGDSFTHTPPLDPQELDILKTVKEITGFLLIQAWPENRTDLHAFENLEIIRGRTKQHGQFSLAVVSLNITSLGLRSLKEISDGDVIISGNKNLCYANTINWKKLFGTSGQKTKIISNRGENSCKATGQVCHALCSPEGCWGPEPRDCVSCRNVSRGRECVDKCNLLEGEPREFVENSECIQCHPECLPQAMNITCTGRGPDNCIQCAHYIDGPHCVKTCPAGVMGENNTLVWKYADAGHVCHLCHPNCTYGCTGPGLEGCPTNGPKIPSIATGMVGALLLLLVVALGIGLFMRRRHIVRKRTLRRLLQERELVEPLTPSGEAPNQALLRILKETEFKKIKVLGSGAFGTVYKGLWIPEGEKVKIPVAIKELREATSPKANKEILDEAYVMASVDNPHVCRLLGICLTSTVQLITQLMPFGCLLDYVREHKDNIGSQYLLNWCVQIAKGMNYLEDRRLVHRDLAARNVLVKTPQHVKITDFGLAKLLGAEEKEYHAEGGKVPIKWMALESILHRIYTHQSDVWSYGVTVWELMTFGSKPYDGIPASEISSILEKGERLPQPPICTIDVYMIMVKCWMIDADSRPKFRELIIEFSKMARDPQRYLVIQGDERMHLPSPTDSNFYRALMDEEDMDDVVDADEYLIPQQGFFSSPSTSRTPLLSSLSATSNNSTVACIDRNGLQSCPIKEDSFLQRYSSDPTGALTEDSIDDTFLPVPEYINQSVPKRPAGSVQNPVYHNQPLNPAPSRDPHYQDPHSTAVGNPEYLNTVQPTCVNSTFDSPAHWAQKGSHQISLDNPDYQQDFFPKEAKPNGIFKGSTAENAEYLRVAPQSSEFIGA
The target of assay [18] is Follistatin-related protein 3 (Homo sapiens) (UniProt O95633). As to the kind of experiment: FSTL3 binders on small-molecule microarrays, primary screen, biochemical, small-molecule microarray, 635 nm fluorescence (AID 1105).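 Note: score merges emission near 667 nm and signal to noise per printed spot across three slides.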 Particulars: FSTL3 binding, higher = more signal.
Chain of Follistatin-related protein 3 (Homo sapiens) (O95633 whole entry, looked up): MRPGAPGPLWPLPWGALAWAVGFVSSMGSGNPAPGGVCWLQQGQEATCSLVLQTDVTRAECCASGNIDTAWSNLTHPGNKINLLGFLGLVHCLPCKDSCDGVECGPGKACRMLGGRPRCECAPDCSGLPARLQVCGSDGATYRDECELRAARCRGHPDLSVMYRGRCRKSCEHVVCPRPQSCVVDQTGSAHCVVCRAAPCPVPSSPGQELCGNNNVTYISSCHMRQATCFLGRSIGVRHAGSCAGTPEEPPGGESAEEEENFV
The target in assay [19] is Dickkopf-related protein 1 (Homo sapiens) (UniProt O94907). The assay can be described thus: DKK1 binders on small-molecule microarrays, primary screen, biochemical, small-molecule microarray, 635 nm fluorescence scan (AID 1106).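 Note: score merges emission near 667 nm with signal to noise over three replicate slides.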 The following applies: DKK1 binding, higher = more signal.
Chain of Dickkopf-related protein 1 (Homo sapiens) (O94907 whole entry, looked up): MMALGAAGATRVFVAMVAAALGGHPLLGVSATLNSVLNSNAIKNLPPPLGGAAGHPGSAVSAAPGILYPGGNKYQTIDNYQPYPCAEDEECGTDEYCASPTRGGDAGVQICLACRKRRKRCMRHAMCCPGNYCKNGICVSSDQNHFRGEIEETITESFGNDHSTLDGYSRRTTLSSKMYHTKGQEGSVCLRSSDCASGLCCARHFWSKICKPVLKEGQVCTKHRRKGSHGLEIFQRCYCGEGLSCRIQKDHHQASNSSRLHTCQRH
Assay [20] relates to Inhibin beta A chain (activin A). The assay can be described thus: INHBA (activin A) binders on microarrays, primary screen, biochemical, small-molecule microarray, 635 nm fluorescence scan (AID 1107).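 Note: mouse activin A protein probed at 4.33 µg/mL on printed slides; score merges bound-protein fluorescence near 667 nm with spot signal-to-noise.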 The following applies: small-molecule microarray binding, higher = more signal.

The results in this text go back to PubChem BioAssay.

Calls of active or inactive are those of the source.

Chain of Fibroblast growth factor 10 (Homo sapiens) (O15520 whole entry, looked up): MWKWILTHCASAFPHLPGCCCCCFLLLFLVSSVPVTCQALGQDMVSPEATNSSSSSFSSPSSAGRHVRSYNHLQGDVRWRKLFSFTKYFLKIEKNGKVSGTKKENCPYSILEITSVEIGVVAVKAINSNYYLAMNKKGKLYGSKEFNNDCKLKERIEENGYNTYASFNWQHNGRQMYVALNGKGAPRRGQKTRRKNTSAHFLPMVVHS
Chain of Neurogenic locus notch homolog protein 3 (Homo sapiens) (Q9UM47 whole entry, looked up): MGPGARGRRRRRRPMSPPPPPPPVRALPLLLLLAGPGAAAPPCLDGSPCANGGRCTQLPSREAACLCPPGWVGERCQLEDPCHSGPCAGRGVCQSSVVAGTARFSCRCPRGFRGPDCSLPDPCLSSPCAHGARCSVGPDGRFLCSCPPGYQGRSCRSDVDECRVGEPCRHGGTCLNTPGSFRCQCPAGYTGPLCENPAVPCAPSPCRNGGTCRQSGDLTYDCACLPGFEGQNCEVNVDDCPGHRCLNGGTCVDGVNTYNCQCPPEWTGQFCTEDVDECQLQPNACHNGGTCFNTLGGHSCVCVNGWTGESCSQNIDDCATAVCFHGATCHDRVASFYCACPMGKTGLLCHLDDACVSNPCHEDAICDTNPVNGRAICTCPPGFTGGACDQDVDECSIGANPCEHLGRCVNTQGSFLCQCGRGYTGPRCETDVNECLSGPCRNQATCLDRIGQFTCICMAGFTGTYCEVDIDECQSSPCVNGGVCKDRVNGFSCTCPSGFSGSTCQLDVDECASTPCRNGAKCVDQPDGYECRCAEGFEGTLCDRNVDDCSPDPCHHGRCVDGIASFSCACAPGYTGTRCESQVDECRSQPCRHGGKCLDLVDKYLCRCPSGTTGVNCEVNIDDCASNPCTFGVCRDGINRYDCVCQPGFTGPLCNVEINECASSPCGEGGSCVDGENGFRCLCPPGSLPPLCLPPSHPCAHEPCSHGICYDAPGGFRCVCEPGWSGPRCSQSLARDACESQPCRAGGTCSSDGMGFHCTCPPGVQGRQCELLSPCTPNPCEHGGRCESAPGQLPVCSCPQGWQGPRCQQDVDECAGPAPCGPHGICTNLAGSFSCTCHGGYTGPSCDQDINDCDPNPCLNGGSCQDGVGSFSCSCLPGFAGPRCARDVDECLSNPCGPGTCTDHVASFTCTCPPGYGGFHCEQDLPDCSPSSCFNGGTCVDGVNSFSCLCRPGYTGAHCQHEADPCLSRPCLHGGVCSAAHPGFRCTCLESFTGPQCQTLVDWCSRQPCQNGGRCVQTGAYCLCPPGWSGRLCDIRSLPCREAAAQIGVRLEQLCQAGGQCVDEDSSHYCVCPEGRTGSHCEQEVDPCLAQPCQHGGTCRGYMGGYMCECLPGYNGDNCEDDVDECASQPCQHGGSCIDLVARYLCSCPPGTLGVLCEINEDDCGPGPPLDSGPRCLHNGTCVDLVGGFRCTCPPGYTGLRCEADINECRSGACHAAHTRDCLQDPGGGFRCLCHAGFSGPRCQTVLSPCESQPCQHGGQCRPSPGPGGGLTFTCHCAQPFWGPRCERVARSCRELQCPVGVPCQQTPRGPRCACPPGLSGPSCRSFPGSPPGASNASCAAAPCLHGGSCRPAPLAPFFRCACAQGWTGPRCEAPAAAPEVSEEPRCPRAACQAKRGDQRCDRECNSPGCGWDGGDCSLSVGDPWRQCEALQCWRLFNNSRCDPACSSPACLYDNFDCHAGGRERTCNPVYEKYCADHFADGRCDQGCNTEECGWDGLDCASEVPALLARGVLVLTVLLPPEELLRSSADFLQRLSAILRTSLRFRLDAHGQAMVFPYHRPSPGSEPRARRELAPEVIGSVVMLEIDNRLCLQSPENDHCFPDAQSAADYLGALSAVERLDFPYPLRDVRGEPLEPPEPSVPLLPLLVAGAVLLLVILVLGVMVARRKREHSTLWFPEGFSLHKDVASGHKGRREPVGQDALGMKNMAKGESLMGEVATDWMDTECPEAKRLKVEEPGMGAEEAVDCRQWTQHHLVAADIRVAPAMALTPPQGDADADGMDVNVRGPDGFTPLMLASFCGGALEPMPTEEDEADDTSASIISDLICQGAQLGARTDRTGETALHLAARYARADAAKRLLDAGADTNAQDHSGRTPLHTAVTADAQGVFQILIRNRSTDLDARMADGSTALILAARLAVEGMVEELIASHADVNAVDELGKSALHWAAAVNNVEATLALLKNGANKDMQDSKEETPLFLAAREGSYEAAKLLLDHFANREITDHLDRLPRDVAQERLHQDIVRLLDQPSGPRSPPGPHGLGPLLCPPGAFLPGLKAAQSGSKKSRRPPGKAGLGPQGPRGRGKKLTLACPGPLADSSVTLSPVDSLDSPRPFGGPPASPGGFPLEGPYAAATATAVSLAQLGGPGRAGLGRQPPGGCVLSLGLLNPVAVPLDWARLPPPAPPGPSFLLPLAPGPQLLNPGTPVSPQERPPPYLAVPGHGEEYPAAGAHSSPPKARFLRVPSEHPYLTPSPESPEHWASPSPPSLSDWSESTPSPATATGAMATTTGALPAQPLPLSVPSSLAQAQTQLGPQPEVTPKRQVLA

In the case of `COC(=O)[C@@H]1CC[C@@H](C)[C@H](c2ccc(Br)cc2)N1`, the composite z-score was 0.265 in assay [1]; -0.188 in assay [5]; -0.0943 in assay [7]; 0.255 in assay [8]; -0.275 in [9]; -0.125 in assay [10]. The composite z-score is 0.644 in [11]; -0.013 in assay [12]; -0.0951 in assay [13]; -0.0342 in assay [15]; -0.0839 in [16]; 0.185 in assay [17]. The composite z-score in assay [18] was -0.155; in assay [19], 0.133; in assay [20], 0.987. Further, the z-score is 0.0156 (inactive) in assay [2]; -0.179 (inactive) in assay [3]; -0.116 (inactive) in assay [4]; 0.104 (inactive) in [6]; -0.203 (inactive) in assay [14].
In the case of `O=c1n(Cc2cc3c(cc2Cl)OCO3)c(=O)n2n1CC[C@@H]1C(=NOC[C@@H](O)COCc3ccco3)[C@H]3O[C@H]3[C@@H](O)[C@@H]12`, the composite z-score was 0.101 in assay [1]; 0.177 in [5]; -0.286 in assay [7]; 0.323 in assay [8]; 0.667 in assay [9]; -0.0976 in [10]. The composite z-score in assay [11] is 0.461; in assay [12] it was -0.0876; in assay [13] it was -0.454; in assay [15], 0.246; in assay [16] it was 0.532; in assay [17] it was 0.349. Also, the results for the composite z-score in assay [18], in assay [19] and in assay [20] were 0.596, 0.538 and 0.217, respectively. The z-score is 1.52 (inactive) in assay [2]; 0.807 (inactive) in assay [3]; 1.24 (inactive) in [4]; 0.283 (inactive) in [6]; 0.115 (inactive) in assay [14].
For the molecule `CCc1cc2c(nc1CC)CCN(CCC(C)=NO[C@@H](C)c1cn([C@H](CO)Cc3ccccc3)nn1)C2`, the composite z-score in [1] was -0.329; in assay [5], 0.559; in assay [7], 0.0336; in [8] it was 0.42; in [9], 0.438; in assay [10], -0.0679. Moreover, the composite z-score in [11] is 0.6; in assay [12] it was -0.102; in assay [13], 0.0143; in [15], -0.122; in assay [16], -0.32; in assay [17] it was 0.253. Moreover, the composite z-score in assay [18] was 0.474; in assay [19] it was 0.436; in assay [20] it was 1.29. The z-score in assay [2] is 0.687 (inactive); in assay [3] it was 0.22 (inactive); in assay [4], -0.215 (inactive); in assay [6], -0.189 (inactive); in assay [14] it was 0.113 (inactive).
As for `COc1ccc(O[C@H]2C=C[C@@H](c3ccccc3)O[C@@H]2CON=C(C)C)cc1`, the composite z-score in assay [1] is -0.818; in assay [5], -0.222; in assay [7] it was 0.175; in assay [8], -0.0668; in assay [9] it was -0.943; in [10] it was 0.0102. Besides, the composite z-score is 1.04 in assay [11]; 0.267 in [12]; 0.755 in assay [13]; -0.665 in [15]; -1.12 in assay [16]; -0.0601 in assay [17]. For the same molecule, the composite z-score is -0.0815 in assay [18], -0.292 in [19] and 1.42 in [20]. Also, the z-score is 0.278 (inactive) in assay [2]; -2.91 (inactive) in assay [3]; 0.0212 (inactive) in [4]; 0.511 (inactive) in assay [6]; 1.07 (inactive) in [14].
`CC(C)=CCCC(C)=CCON=C1C[C@@H](O)[C@@H](O)[C@@H]2[C@@H]3C(=O)N(C(C)(C)C)C(=O)[C@@H]3CC[C@@H]12`: the composite z-score in [1] was -0.305; in [5], 0.197; in assay [7] it was -0.0615; in assay [8], 0.386; in assay [9], 0.605; in [10] it was -0.0594. For the same molecule, the composite z-score in assay [11] was 0.263; in assay [12], 0.0156; in [13], -0.046; in assay [15], 0.313; in assay [16], 0.426; in assay [17] it was 0.619. Further, the values for the composite z-score in assay [18], in [19] and in [20] were 0.51, 0.18 and 0.231, respectively. The z-score in assay [2] is 0.286 (inactive); in assay [3], 0.451 (inactive); in [4] it was 0.361 (inactive); in assay [6], -0.636 (inactive); in assay [14] it was -0.0767 (inactive).
For the molecule `CCOC(=O)[C@H](Cc1ccccc1)NC(=O)CCC1CC(OC(=O)NCCc2ccc(F)cc2)CC2(CCCC(COC(=O)NCCCN3CCCC3=O)O2)O1` (stereo not given in full), the composite z-score in assay [1] was 1.37; in assay [5], 2; in assay [7], -0.0986; in [8] it was 0.373; in [9] it was 1.14; in assay [10], 0.006. Moreover, the composite z-score in assay [11] was 0.844; in assay [12], -0.257; in assay [13], -0.802; in [15] it was 0.767; in [16], 0.843; in [17], 0.478. For the same molecule, the composite z-score was 0.69 in assay [18], 0.493 in assay [19] and -0.103 in assay [20]. Besides, the z-score was -1.68 (inactive) in assay [2]; -0.574 (inactive) in assay [3]; 0.674 (inactive) in assay [4]; -0.806 (inactive) in assay [6]; -1.79 (inactive) in [14].
On to `COc1cccc([C@@H]2Oc3ccc(OC)cc3C(=O)[C@H]2O)c1`, for which the composite z-score in assay [1] was 0.597; in [5] it was 0.704; in assay [7], -0.173; in assay [8], 0.052; in assay [9], 0.415; in assay [10], -0.0697. Further, the composite z-score in [11] is -0.117; in assay [12], -0.172; in assay [13], -0.705; in assay [15] it was 0.606; in assay [16] it was 0.184; in [17], 0.469. For the same molecule, the results for the composite z-score in assay [18], in [19] and in assay [20] were 0.525, 0.527 and 0.0204, respectively. Besides, the z-score in [2] is -2.23 (inactive); in assay [3] it was -4.98 (inactive); in [4] it was -2.1 (inactive); in assay [6], 0.349 (inactive); in assay [14], -2.47 (inactive).
Regarding `CCOC(=O)[C@H](CC(C)C)NC(=O)CCC1CC(OC(=O)NCc2cccc3ccccc23)CC2(CCCC(COC(=O)NCCc3ccc(Cl)cc3)O2)O1` (stereo not given in full), the composite z-score in assay [1] was 0.333; in [5] it was 1.04; in assay [7], -0.188; in [8], 0.434; in assay [9], 0.741; in assay [10], -0.0334. Further, the composite z-score is 0.409 in [11]; -0.0738 in assay [12]; -0.406 in assay [13]; 0.365 in assay [15]; 0.355 in assay [16]; 0.681 in assay [17]. Also, the composite z-score was 0.726 in assay [18], 0.323 in assay [19] and -0.293 in assay [20]. In addition, the z-score in assay [2] is -1.16 (inactive); in assay [3] it was -0.858 (inactive); in [4], -0.164 (inactive); in [6], -0.0339 (inactive); in assay [14], -1.18 (inactive).
Consider `CC(CCN1CCc2nc(-c3ccccc3)c(-c3ccccc3)cc2C1)=NOC[C@@H](O)COCc1ccco1`, for which the composite z-score in assay [1] is 0.651; in assay [5], 0.0955; in assay [7] it was -0.176; in assay [8] it was 0.806; in [9], 0.481; in assay [10] it was -0.083. Besides, the composite z-score in assay [11] was 0.752; in assay [12], -0.131; in [13], -0.614; in assay [15], 0.52; in assay [16], 0.814; in [17], 0.377. Also, the results for the composite z-score in assay [18], in [19] and in assay [20] were 0.776, 1.08 and 1.48, respectively. Moreover, the z-score is -0.544 (inactive) in assay [2]; -1.45 (inactive) in assay [3]; -3.75 (inactive) in assay [4]; 0.845 (inactive) in [6]; 0.0302 (inactive) in [14].
